According to PubChem BioAssay (EPA / NIEHS):
“And” between values parts separate entries of the source, which are not always exact repeats. Equal values may be shown once. Results filed as inconclusive are left out. Where a structure was tested more than once in an assay, its records may differ in their call. The source made the active and inactive calls. The calls were made as follows: active = hit-call score of the fitted dose curve at least 0.9, where 1 is the maximum; inconclusive = response in the unintended direction; inactive = score below 0.9.

Tests used:
[1] = TOX21_p53_BLA_p2_viability: Viability Assessment in the Tox21 HCT-116 p53 Agonism Beta-lactamase Assay, Phase 2 (AID 2283591);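 also: actives lower the ATP signal meaning cytotoxicity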
Procedure, shortened: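 HCT116 p53-bla cells, 4000/well, dosed after 5 h plating (217-fold dilution of DMSO stocks) and incubated 16 h at 37C. Viability taken as cellular ATP by CellTiter-Glo luminescence after 30 min RT; signal loss marks cytotoxicity.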

[2] = target: Cellular tumor antigen p53 (Homo sapiens) (UniProt P04637); experiment: TOX21_p53_BLA_p2_ratio: Tox21 HCT-116 p53 Agonism Beta-lactamase Assay, Ratio, Phase 2 (AID 2283592)
Procedure, shortened: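 First, HCT116 reporter cells settle for 5 h at 37C. Next, DMSO compound solutions are pinned in (217-fold dilution) and left 16 h. Finally, CCF4-AM substrate is loaded 2 h at room temperature and the 460/530 nm ratio read.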

[3] = TOX21_p53_BLA_p3_viability: Viability Assessment in the Tox21 HCT-116 p53 Agonism Beta-lactamase Assay, Phase 3 (AID 2283593);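 also: cells exposed to compound for 16 h before reading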
Procedure, shortened: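 HCT116 cells, 4000/well, dosed 5 h after plating by pin transfer (217-fold dilution from DMSO stock) and incubated 16 h at 37C, 5% CO2. Viability read as ATP luminescence with CellTiter-Glo after 30 min at room temperature.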

[4] = target: Cellular tumor antigen p53 (Homo sapiens) (UniProt P04637); experiment: TOX21_p53_BLA_p3_ratio: Tox21 HCT-116 p53 Agonism Beta-lactamase Assay, Ratio, Phase 3 (AID 2283596)
Procedure, shortened: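 Cells were seeded at 4000/well, rested 5 h at 37C, then dosed with DMSO compound solutions (217-fold dilution) for 16 h. CCF4-AM substrate was loaded for 2 h at room temperature, and the 460/530 nm emission ratio was fitted for gain of signal versus DMSO.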

[5] = TOX21_p53_BLA_p4_viability: Viability Assessment in the Tox21 HCT-116 p53 Agonism Beta-lactamase Assay, Phase 4 (AID 2283597);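 also: hits lower the luminescence signal meaning cytotoxicity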
Procedure, shortened: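 4000 HCT116 cells per well; 5 h attachment; compounds from DMSO, 217-fold dilution; 16 h at 37C. Then CCF4-AM, 2 h RT, followed by CellTiter-Glo, 30 min RT, luminescence. Decrease = cytotoxicity.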

[6] = target: Cellular tumor antigen p53 (Homo sapiens) (UniProt P04637); experiment: TOX21_p53_BLA_p5_ratio: Tox21 HCT-116 p53 Agonism Beta-lactamase Assay, Ratio, Phase 5 (AID 2283599)
Procedure, shortened: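 HCT-116 p53-bla cells (4000/well) plated 5 h, dosed with compound (217-fold DMSO dilution) for 16 h at 37 C; CCF4-AM substrate 2 h at room temperature. Activity is the 460/530 nm emission ratio (405 nm excitation), fitted in gain-of-signal direction versus DMSO.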

[7] = TOX21_p53_BLA_p5_viability: Viability Assessment in the Tox21 HCT-116 p53 Agonism Beta-lactamase Assay, Phase 5 (AID 2283600)
Procedure, shortened: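 Decreased CellTiter-Glo luminescence denotes lost viability. Exposure: 16 h at 37C, 5% CO2, with compounds from DMSO stocks diluted 217-fold in wells of 4000 cells.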

[8] = target: Cellular tumor antigen p53 (Homo sapiens) (UniProt P04637); experiment: TOX21_p53_BLA_p4_ratio: Tox21 HCT-116 p53 Agonism Beta-lactamase Assay, Ratio, Phase 4 (AID 2283601)
Procedure, shortened: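 HCT-116 p53 beta-lactamase reporter cells (4000/well) preincubated 5 h, then compound (217-fold dilution of DMSO stock) for 16 h at 37C. CCF4-AM substrate added 2 h at room temperature; 460/530 nm emission ratio fitted upward versus DMSO.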

[9] = ATG_XTT_Cytotoxicity: Cytotoxicity Assessment in the Attagene TRANS-FACTORIAL HepG2 Assay (AID 2283584)
Procedure, shortened: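 HepG2 cells transiently transfected with GAL4-UAS multiple reporter units, dosed 24 h; cytotoxicity read by XTT as loss of signal versus DMSO baseline.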

Measured: AC50

Sequence of Cellular tumor antigen p53 (Homo sapiens) (P04637 whole entry, looked up): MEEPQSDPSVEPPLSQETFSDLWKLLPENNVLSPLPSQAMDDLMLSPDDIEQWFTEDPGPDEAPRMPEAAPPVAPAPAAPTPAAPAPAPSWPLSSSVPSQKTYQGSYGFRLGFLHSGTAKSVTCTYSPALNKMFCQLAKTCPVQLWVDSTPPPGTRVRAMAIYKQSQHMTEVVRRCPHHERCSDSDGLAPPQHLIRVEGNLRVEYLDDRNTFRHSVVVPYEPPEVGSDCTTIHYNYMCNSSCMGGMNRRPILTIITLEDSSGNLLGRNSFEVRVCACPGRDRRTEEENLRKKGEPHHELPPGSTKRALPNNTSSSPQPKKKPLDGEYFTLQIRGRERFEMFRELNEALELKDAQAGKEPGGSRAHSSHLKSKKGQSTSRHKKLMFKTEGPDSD

Nc1ccc(S(N)(=O)=O)cc1
not listed: [9]
inactive: all other assays above

CCCC/C=C\CCCCCCCCCC=O
not listed: [9]
inactive: all other assays above

COC(C)CCO (stereo not drawn)
inactive: [1] | [3] | [4] | [7]

O=C(O)c1cn(C2CC2)c2cc(N3CCNCC3)c(F)cc2c1=O
inactive: [9] | [5] | [7]

COCCOCCOCCOCCOCCO
not listed: [5] | [7] | [9]
inactive: all other assays above

CC(=O)Nc1ccc(C)cc1C
not listed: [5] | [7] | [9]
inactive: all other assays above

O=C(O)c1cccc(C(F)(F)F)c1
not listed: [9]
inactive: all other assays above

CCN(CC)c1ccc2c(-c3ccccc3C(=O)O)c3ccc(=[N+](CC)CC)cc-3oc2c1
not listed: [9]
inactive: all other assays above

CC1=CCC(O)(C(C)C)CC1 (stereo not drawn)
not listed: [3] | [7] | [9]
inactive: all other assays above

CC(C)C1CCC(O)CC1 (stereo not drawn)
not listed: [4] | [6] | [9]
inactive: all other assays above

CC1(C)[C@H]2CC[C@]1(C)[C@H](O)C2
not listed: [8] | [9]
inactive: all other assays above

CC(=O)O[C@]1(C(C)=O)CC[C@H]2[C@@H]3C[C@H](C)C4=CC(=O)CC[C@]4(C)[C@H]3CC[C@@]21C
not listed: [7] | [9]
inactive: all other assays above

CCCC(=O)c1cc(O)c(O)cc1O
not listed: [9]
inactive: all other assays above

O=C(O)COCCN1CCN(C(c2ccccc2)c2ccc(Cl)cc2)CC1 (stereo not drawn)
not listed: [9]
inactive: all other assays above

CC(=O)Nc1ccccc1O
inactive: [1] | [2] | [5] | [8]

NC(=O)Nc1ccc(Cl)cc1
inactive: [9] | [4] | [8]

C[C@H]1C[C@H]2[C@@H]3CCC4=CC(=O)C=C[C@]4(C)[C@@]3(F)[C@@H](O)C[C@]2(C)[C@@]1(O)C(=O)COP(=O)(O)O
not listed: [6] | [9]
inactive: all other assays above

Nc1cc(Cl)c(O)c(Cl)c1
not listed: [7] | [9]
inactive: all other assays above

O=C(OCc1ccccc1)C(=O)OCc1ccccc1
inactive: [1] | [2] | [4] | [6] | [8]

CC(C)=CCCC(C)=CCCC(C)=CCO
not listed: [4] | [9]
inactive: all other assays above

C=CC(=O)OCCn1c(=O)n(CCOC(=O)C=C)c(=O)n(CCOC(=O)C=C)c1=O
inactive: [3] | [6] | [7] | [8]
active: [1] 46.1 µM | [5] 15.4 µM

CNCCCC12CCC(c3ccccc31)c1ccccc12
active: [2] 85.8 µM | [3] 70.4 µM | [5] 62.7 µM and 36.6 µM | [6] 90.1 µM | [7] 70.2 µM | [8] 87 µM
inactive: [2] | [3] | [4] | [6] | [7] | [8]

CO[Si](CCCn1c(=O)n(CCC[Si](OC)(OC)OC)c(=O)n(CCC[Si](OC)(OC)OC)c1=O)(OC)OC
inactive: [2] | [3] | [5] | [8]

O=C(O)c1cccc([N+](=O)[O-])c1
not listed: [1] | [9]
inactive: all other assays above

C=C(C)C(=O)OCCOC(=O)CC(C)=O
inactive: [2] | [4] | [6] | [7] | [8]

CC(C)Oc1ccccc1O
not listed: [1] | [3] | [9]
inactive: all other assays above

CCOC(=S)SSC(=S)OCC
not listed: [1] | [9]
inactive: all other assays above
